According to PubChem BioAssay:
Potency and affinity values are given separately. The source made the active and inactive calls. The limit is not given here; nearly all actives have IC50 up to about 0.98 µM.

What follows are compounds tested against Calcium-dependent protein kinase 1 (Plasmodium falciparum (isolate 3D7)) (UniProt P62344) (assay: PfCDPK1 kinase inhibitors, biochemical, TCAMS library (AID 1159585;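 also: inhibitors leave more ATP so luminescence rises with inhibition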)). Conditions: recombinant PfCDPK1, Kinase-Glo ATP depletion luminescence.
Sequence of Calcium-dependent protein kinase 1 (Plasmodium falciparum (isolate 3D7)) (P62344 whole entry, looked up): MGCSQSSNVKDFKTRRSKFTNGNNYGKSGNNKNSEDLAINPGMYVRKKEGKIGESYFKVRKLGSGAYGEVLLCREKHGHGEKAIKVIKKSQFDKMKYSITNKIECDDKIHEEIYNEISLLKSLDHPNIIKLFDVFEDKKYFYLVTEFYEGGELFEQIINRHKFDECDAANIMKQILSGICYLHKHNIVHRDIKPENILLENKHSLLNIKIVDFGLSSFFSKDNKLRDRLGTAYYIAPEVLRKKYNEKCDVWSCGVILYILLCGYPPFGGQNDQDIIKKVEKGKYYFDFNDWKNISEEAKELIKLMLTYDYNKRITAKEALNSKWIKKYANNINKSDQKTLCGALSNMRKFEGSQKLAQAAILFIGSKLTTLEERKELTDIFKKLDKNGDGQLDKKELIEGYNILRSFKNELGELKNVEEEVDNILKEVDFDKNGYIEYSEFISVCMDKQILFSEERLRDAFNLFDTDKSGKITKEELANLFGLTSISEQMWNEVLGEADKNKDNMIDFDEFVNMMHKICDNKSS

outcome, inactive:
Cc1nc(C(=O)N2CCCC[C@H]2CNC(=O)c2ccc(-c3ccc(N4CCCC4=O)cc3C)cc2)c(-c2ccc(F)cc2)s1
CCCNc1nc(NCc2c(C)cccc2C)nc(NC(C)(C)C)n1
COc1cc2c(cc1N1C[C@@H](C)N[C@@H](C)C1)N(C(=O)c1ccc(-c3ccc(-c4ncc[nH]4)cc3C)cc1)CC2
CCc1cccc2sc(N3CCN(C(=O)c4ccc([N+](=O)[O-])o4)CC3)nc12
O=S(=O)(Nc1cccc(CCN2CCC(N3CCCCC3)CC2)c1)c1ccccc1C(F)(F)F
O=C(c1cccs1)N1CCN(c2ccc([N+](=O)[O-])c(NC3CC3)c2)CC1
Oc1cc(Nc2ccnc3cc(-c4ccc(CN5CCCCC5)o4)c(Cl)cc23)c(Cl)cc1F
O=[N+]([O-])c1ccc(NC(=NCCOc2ccccc2)Nc2ccccc2Br)c(O)c1
COc1ccccc1N1CCN(CCCCNC(=O)c2ccc(NC(=O)c3ccc(C(F)(F)F)cc3)cc2)CC1
COc1cc2ncnc(NCCc3ccccc3Cl)c2cc1OC
O=C(CCc1cnc[nH]1)Nc1cccc(-c2ccc(-c3nc4ccc(F)cc4[nH]3)cc2)c1
CNC(=O)NC1=NC(C)(C)N(OCCCOc2cc(Cl)c(Cl)cc2Cl)C(N)=N1
CC(Cc1ccc(OCCN2CCN(c3cccc(Cl)c3)CC2)cc1)NCC(O)c1cccc(C(F)(F)F)c1 (stereo not given)
CCc1ccc(-c2nc3cc(NC(=O)c4cc([N+](=O)[O-])cc([N+](=O)[O-])c4)ccc3o2)cc1
O=C(/C=C/c1ccc([N+](=O)[O-])cc1)N1CCC(NS(=O)(=O)c2ccc(F)cc2)CC1
O=C(Nc1ccc(Cn2ncc(N3CCCNCC3)c(Cl)c2=O)cc1)Nc1cc(F)cc(C(F)(F)F)c1
O=C(Cc1cccs1)NC(CCCN1CCC(Oc2cccc(Cl)c2)CC1)c1ccc(Cl)c(Cl)c1 (stereo not given)
NCC1CCCN1Cc1ccc(-c2ccc(-c3nc4ccc(C(F)(F)F)cc4[nH]3)s2)cc1 (stereo not given)
Cc1ccccc1Nc1nc(Nc2ccccc2)c2ccccc2n1
O=C(C=NO)Nc1ccccc1[N+](=O)[O-]
FC(F)(F)c1ccc2c(NCCc3ccccc3)ccnc2c1
COc1ccc(-c2ccc(NC(=O)c3ccc(F)cc3)cc2)cc1CNC(C)C
COc1ccccc1CCN(C)CCN1CCC(NC(=O)c2ccc(-c3ccc(C(F)(F)F)cc3)cc2)CC1
FC(F)(F)c1ccc2nc(-c3ccc(-c4cccc(CNCCc5ccncc5)c4)s3)[nH]c2c1
CC(C)(C)C/C=C\c1ccc(C(=O)NCC2CC2)cc1
CCOc1ccc(S(=O)(=O)N(C)c2ccc(OCC(=O)Nc3nccs3)cc2)cc1
CCOc1cc(C(=O)N[C@@H](Cc2ccccc2)[C@H](O)CNCc2cc(OC)cc(OC)c2)cc(N2CCCS2(=O)=O)c1
COc1ccc(CNc2nc(NCc3ccc(C(F)(F)F)cc3)c3cc(OC)c(OC)cc3n2)cc1OC
Cc1c(CNCCCNc2nc3cscc3[nH]2)sc(C(F)F)c1Br
Cc1ccc(Nc2nccc(NCC(O)c3cccc(C(F)(F)F)c3)n2)cc1 (stereo not given)
Cc1ccccc1Nc1nc(NCCc2ccccc2)nc2ccccc12
CCOC(=O)c1c(C)n(-c2ccccc2)c2ccc(OC(=O)COc3ccc(Cl)cc3Cl)cc12
CCc1cc2c3c(N)nc(N)nc3ccc2n1C(C)CC (stereo not given)
CCc1ccc(NC(=O)c2ccc(CN3CCCN(CCC(C)C)CC3)cc2)cc1
Oc1ccccc1CN1CCCC(COC(c2ccc(F)cc2)c2ccc(F)cc2)C1 (stereo not given)
CC1CN(Cc2ccc(C#N)cc2)CCN1c1ccc(NC(=O)c2cccs2)cc1 (stereo not given)
O=C(Nc1ccccc1)N(Cc1ccccc1-c1cccc(CNCc2ccc3c(c2)OCO3)c1)C1CCN(Cc2ccccc2)CC1
COc1cc(CC2c3cc(O)c(Cl)cc3CCN2C)c(OC)cc1C (stereo not given)
COc1cc(NC(=O)/C=C/c2cc(F)cc(F)c2F)cc(OCCN2CCC(O)(c3ccccc3)CC2)c1
CC(Nc1nc(Nc2ccc(F)cc2)nc(SCC(N)=O)n1)c1ccccc1 (stereo not given)
